The list is not random: actives were taken first. Their share in the collection is about 1.8%.
IkB signaling = IkB pathway inhibition in ABC-DLBCL cells; ABC-DLBCL IkBa-CBG/CBR dual luciferase ratio, 4 h; response scale: scaled: untreated 0%, proteasome inhibitor 100%; Potency, µM (doses to about 57.1 µM); 0.04% of 110,000 active; AID 445; active means well fitted curve in the direction sought with a large enough effect in the signal ratio, not every such curve was filed as active; inconclusive means small, poorly fitted or top-dose-only effect, or a change in a side signal; the % refers to the signal ratio;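 further: the direction sought is a rising ratio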
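In this assay, an IκBα–CBG68 fusion accumulates when IKK-driven degradation is blocked; native CBR normalizes for cell number. OCI-Ly3 cells were treated 4 h with compound and doxycycline, then green and red light read after Chroma-Glo addition.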
p53ts 39C kill = cytotoxicity in p53ts cells at nonpermissive temperature; Potency, µM (highest dose often 46.1 µM), usual class: cytotoxic; 1.5% of 130,000 active; H1299-p53A138V viability at 39C, ATP luminescence, 24 h; further: nearly all actives have a fitted effect of over 55% in size
p53ts 32C kill = kills p53ts cells at the permissive temperature; AID 924; 0.93% of 130,000 active; Potency, µM (highest dose often 46.1 µM), hits mostly cytotoxic; H1299-p53A138V at 32C, ATP luminescence viability, 24 h; further: nearly all actives have a fitted effect of over 55% in size
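H1299-p53 A138V cells (temperature-sensitive p53) exposed 24 h to up to 46 uM compound at 32C, where p53 is wild-type in conformation. Viability read as ATP luminescence and normalised to DMSO and 100 uM tamoxifen. AC50 fitted with the Hill equation.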
Imprint erasure = genomic imprint erasure induction | mouse ES Peg3-LacZ reporter, beta-gal luminescence, 40 h | Potency, µM (titrated, usually from 60.7 µM), most hits filed as activators | 0.02% of 110,000 active | AID 1948
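Imprint erasure is scored as LacZ activity from the silenced maternal Peg3 allele in feeder-free female ES cells cultured 40 h with LIF. Luminescence is normalized to in-plate negative controls and fitted to the Hill equation.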
A number is an active result; – = inactive; ? = inconclusive; · = no result shown; ! = a repeat was not active; [ ] = dose if it differs, or a comment. Unless noted, the call rests on the fitted dose curve; in most records, active means well fitted curve in the direction sought with a large enough effect; inconclusive means small, poorly fitted or top-dose-only effect, or another doubt; inactive means no such curve, though single readings can be large; an effect the other way counts as inactive or inconclusive.

SMILES	IkB signaling	p53ts 39C kill	p53ts 32C kill	Imprint erasure
COCCCNC(=O)c1cc(-c2ccc(OC)cc2)nc2n[nH]c(-c3ccc(Cl)cc3)c12	–	–	–	–[10.9 µM]
O=C1[C@@H]2C=CC=CC2=NC(=S)N1CCN1CCC(=C(c2ccc(F)cc2)c2ccc(F)cc2)CC1	–	–	–	·
Cc1ccc(C)c(OCCCn2c(-c3ccc(Cl)cc3)nc3ccccc3c2=O)c1	?	–	–	–[10.9 µM]
c1ccc(-c2cccc(N3CCCC4(CCNCC4)C3)c2)cc1	–[11.4 µM]	13µM	–	·
Cc1c(NC(=O)C(C)(C)Oc2ccc(Cl)cc2)cccc1-c1nc2ccccc2o1	?	–	–	–[10.9 µM]
CCCCN(CCCNC(=O)c1cc(Nc2cccc(SC)c2)nc2ccccc12)Cc1ccccc1	?	4.5µM	–	–[10.9 µM]
C=CCc1c(C)nc2nc(SCC(=O)Nc3ccc(C)c(C)c3)nn2c1C	?	12.6µM	–	–[10.9 µM]
CCC1OCCC=CC1C (stereo not drawn)	·	–[9.22 µM]	–[9.22 µM]	·
COc1cccc(/C=C(\C#N)c2nc3ccc(C)cc3[nH]2)c1	–	–	–	–[10.9 µM]
CCn1c(=N)n(CC(O)COc2ccccc2)c2ccccc21 (stereo not drawn)	–	–	–	–[10.9 µM]
CCc1nnc2c3ccccc3nc(Nc3ccc(F)cc3C)n12	–	–	–	–[10.9 µM]
O=C(Nc1nnc2n1CCS2)c1ccccc1	–	–	–	–[10.9 µM]
CCCOc1ccc(-c2nonc2NC(=O)c2ccco2)cc1OCCC	–	–	–	–[10.9 µM]
CCCn1nnnc1SCC(=O)NCc1cccs1	–	–	–	–
COc1ccc2c(c1)sc1nc(-c3ccccc3)cn12	?	1.3µM	0.63µM	–
COc1ccc2oc(-c3ccc(C)c(NC(=O)c4ccc(-c5ccccc5[N+](=O)[O-])o4)c3)nc2c1	?	10µM	–	–[10.9 µM]
Cc1ccc(-n2nnc(-c3nsc(NC(=O)c4cccc(Cl)c4)n3)c2C)cc1C	–	–	–	–[10.9 µM]
CCN(CC)CCn1c(=N)n(CC(O)COc2ccccc2C)c2ccccc21 (stereo not drawn)	?	16µM	?	–[10.9 µM]
COc1cccc(C(=O)NC2=NCCS2)c1	–	?	15.8µM	–
COc1cc(N=c2c([N+](=O)[O-])nn(-c3ccc4c(c3)OCCO4)n2O)cc(OC)c1	·	11.2µM	·	·
CC(C)c1ccc(Nc2c(-c3ccccn3)nc3ccccn23)cc1	?	15.8µM	–	–[10.9 µM]
O=S(=O)(c1ccc2c(c1)CCN2)N1CCCCCC1	–	–	–	–[10.9 µM]
CC(C)(C)C(=O)NCCc1nc2ccccc2n1CCCCOc1ccc(Cl)cc1	?	32µM	–	–[10.9 µM]
O=C(NCCCN1CCN(c2cccc(Cl)c2)CC1)c1cnn(-c2ccc(F)cc2)c1-n1cccc1	–	2.5µM	?	–[10.9 µM]
CN[C@@H](CC(C)C)C(=O)N[C@@H]1C(=O)N[C@H](CC(N)=O)C(=O)N[C@H]2C(=O)N[C@H]3C(=O)N[C@H](C(=O)N[C@H](C(=O)O)c4cc(O)cc(O)c4-c4cc3ccc4O)[C@H](O)c3ccc(c(Cl)c3)Oc3cc2cc(c3O[C@@H]2O[C@@H](CO)[C@@H](O)[C@@H](O)[C@H]2O[C@H]2C[C@](C)(N)[C@H](O)[C@H](C)O2)Oc2ccc(cc2Cl)[C@@H]1O	–	–	–	·
SMILES	IkB signaling	p53ts 39C kill	p53ts 32C kill	Imprint erasure
CCN1C(=O)c2ccccc2Sc2ccc(NC(=O)Nc3ccc(C(C)=O)cc3)cc21	–	–	–	–[10.9 µM]
Cc1ccc2nc(-c3sc4nc(C)ccc4c3N)[nH]c2c1	·	10µM	12.6µM	·
Cc1nc2cc(NCc3nc4ccccc4n3Cc3ccccc3)ccc2n1C	·	2µM	3.98µM	·
C[C@@H](/C=C\c1cccc(Oc2ccc(F)cc2)c1)N(O)C(N)=O	?	32µM	32µM	–
CC1CCN(S(=O)(=O)c2ccc3c(c2)c(=O)c(C(=O)NC(C)c2ccccc2)cn3C)CC1 (stereo not drawn)	?	–	–	–[10.9 µM]
CCc1ccc(NS(=O)(=O)c2ccc3oc(=O)c4ncn(CC)c4c3c2)cc1	?	13µM	?	–[10.9 µM]
Cc1nnc2c3ccccc3nc(N3CCN(c4ccccc4)CC3)n12	–	–	–	–[10.9 µM]
Cc1nn2c(=O)cc(COC(=O)C(c3ccccc3)c3ccccc3)nc2s1	–	–	–	–[10.9 µM]
CCN(CC)c1ccc2cc(C(N)=O)c(=O)oc2c1	·	–	–	·
N#Cc1c(N2CCCC2)nc(N)c2c(N)nc(N3CCCC3)cc12	–	–	13µM	–
Cc1ccccc1-c1nc2cc(N)ccc2o1	–	?	?	–
Fc1ccc(-c2nnc(NC3=NCCCCC3)o2)cc1	?	4µM	4µM	–
CN(C)c1ccc(Nc2ncnc3sc4c(c23)CCCC4)cc1	–	–	–	–[10.9 µM]
C[C@@]12CCC(=O)C=C1CC[C@H]1C2[C@@H](O)C[C@]2(C)[C@@H]1CC[C@@]2(O)C(=O)CO (stereo partly drawn)	·	·	·	–[10.9 µM]
COc1ccc(N2Cc3cccc(C(=O)Nc4ccc(C(C)C)cc4)c3C2=O)cc1	–	3.98µM	5.01µM	–[10.9 µM]
CCc1cccc(-n2nnc(-c3nsc(NC(=O)c4cccs4)n3)c2C)c1	–	10µM	–	–[10.9 µM]
CC1CCN(C(=O)CSc2c3c(nc4cc(Cl)ccc24)CCCC3)CC1	?	15.8µM	–	–[10.9 µM]
COc1ccc(-n2nc3c(N4CCC(C(=O)NCc5cccc(F)c5)CC4)nnc(C)c3c2C)cc1	–	5µM	?	–[10.9 µM]
COc1ccc(/C=C\C(=O)Nc2ccccc2C(=O)O)cc1OC	?	13µM	16µM	–
C=C(C)Cn1c(SCC)nc2ccccc2c1=O	–	–	–	–
COC(=O)C1=C(NC(=O)c2cccc(OC)c2)CCS1	–	–	–	–
COc1ccc(/C=N/NC(=O)c2ccc3c(c2)OCCO3)cc1[N+](=O)[O-]	·	–	·	·
COc1ccccc1Nc1nn2c(=O)c3ccc(C(=O)NCCC4=CCCCC4)cc3nc2s1	?	3.2µM	5µM	–[10.9 µM]
O=c1[nH]n(-c2cccc3cccnc23)c(=O)c2ccccc12	–	–	–	–
COc1ccc(OC)c(-c2nnc3n(CCc4ccccc4)c(=O)c4ccccc4n23)c1	?	13µM	–	–[10.9 µM]
SMILES	IkB signaling	p53ts 39C kill	p53ts 32C kill	Imprint erasure
Cc1c(C(=O)O)cnc2cc(-c3ccc(Cl)cc3)nn12	?	?	10µM	–
CC(=O)c1cccc(NC(=O)c2nc3ccccc3n(C)c2=O)c1	?	1.6µM	2.2µM	–[10.9 µM]
CCc1ccc(C(=O)c2cn(CC(=O)Nc3cc(OC)cc(OC)c3)c3ccc(CC)cc3c2=O)cc1	?	12.6µM	–	–[10.9 µM]
COc1cc(C2c3c(-c4ccccc4O)n[nH]c3C(=O)N2Cc2ccco2)ccc1OCC(C)C (stereo not drawn)	?	20µM	?	–[10.9 µM]
Nc1c(C(=O)Nc2ccc(C(=O)O)cc2)sc2nc3c(cc12)CCCC3	?	?	?	–[10.9 µM]
CCOc1ccc(NC(=O)CNS(=O)(=O)c2ccc(Br)s2)cc1	?	–	–	–[10.9 µM]
COc1ccc(/C=C/C(=O)Nc2ccc(Cl)c(Cl)c2)cc1OC	–	?	?	–[10.9 µM]
COC(C1CCCCC1)C(C)C(OCc1cccc(Br)c1)C(C)CO (stereo not drawn)	·	–[9.22 µM]	–[9.22 µM]	·
CCCCCCCCNC(C)C(O)c1ccc(SC(C)C)cc1 (stereo not drawn)	·	20µM	?	–
Cc1ccc(-c2nc3cc(C(C)C)ccc3o2)cc1NC(=O)c1cc2ccccc2o1	–	–	–	–[10.9 µM]
O=C(O)[C@H]1C[C@H](C(=O)O)N1	–	–	–	·
COc1ccc(S(=O)(=O)Nc2cccc(-c3ccc(N4CCCC4)nn3)c2)cc1OC	?	–	–	–[10.9 µM]
CCc1ccc(C2=CC(c3cccc(OC)c3OC)n3c(nc4ccccc43)N2)cc1 (stereo not drawn)	?	16µM	10µM	–[10.9 µM]
COc1cc(Cl)c(C)cc1Nc1c2c(nc3ccccc13)CCC2	?	2µM	?	–[10.9 µM]
Nc1cccc(-c2cn3ccsc3n2)c1	–	25.1µM	?	–[10.9 µM]

High-throughput results: PubChem BioAssay, National Center for Advancing Translational Sciences (NCATS)
